This is part of a sample that, as a whole, favours compounds with a hit. Of some 79,000 tested, about 15% had one in any assay. A number with no mark means an inactive call. Active and inactive are the calls of the source. No stated cut-off is given here; in the data, active means growth inhibition above about 70%; inactive means the rest.

Our source for the growth inhibition values is PubChem BioAssay (NCI).

A short description of assay [1]: NCI Yeast Anticancer Drug Screen. Data for the rad50 strain (AID 155).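 Further: 0% = growth of vehicle-only cultures of the same strain.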 Conditions: S. cerevisiae rad50 strain growth inhibition, active compounds read high. Summed up: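 Growth of the mutant yeast was measured after compound exposure and referenced to vehicle-treated cultures.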
Assay [2] is described as follows: NCI Yeast Anticancer Drug Screen. Data for the mec2-1 strain (AID 157). Conditions: S. cerevisiae mec2-1 strain, active compounds read high. Summed up:
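Yeast mec2-1 mutant treated with compound. Readout: growth inhibition vs vehicle controls.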

Assay [3] in a line: NCI Yeast Anticancer Drug Screen. Data for the sgs1 mgt1 strain (AID 161).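 Further: 0% = growth of cultures given vehicle only.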 Conditions: S. cerevisiae sgs1 mgt1 strain, active compounds read high. Summed up:
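Genetically altered yeast, compound exposure, growth inhibition relative to vehicle.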

Assay [4] can be described thus: NCI Yeast Anticancer Drug Screen. Data for the bub3 strain (AID 167). Conditions: S. cerevisiae bub3 mutant strain, active compounds read high. An outline of the steps: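 Whole-cell yeast assay. The mutant strain was incubated with compounds, and growth inhibition was determined by comparison with vehicle-treated cells.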
Assay [5] can be described thus: NCI Yeast Anticancer Drug Screen. Data for the mlh1 rad18 strain (AID 175). Conditions: S. cerevisiae mlh1 rad18 strain growth inhibition, active compounds read high. An outline of the steps: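 Yeast w/ defined DNA-repair lesions; compound exposure; growth vs vehicle controls → % inhibition.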
Assay [6] in a line: NCI Yeast Anticancer Drug Screen. Data for the cln2 rad14 strain (AID 165).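 Further: 0% = growth equal to vehicle treated cultures.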 Conditions: S. cerevisiae cln2 rad14 strain, active compounds read high. Summed up: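 cln2 rad14 yeast strain; compound exposure; growth inhibition read vs vehicle controls.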
The mark [7] stands for this setting: at 5.0 µM (retest, dose inferred, filed as 0.5).
Setting [8] is: at 50.0 µM (retest, dose inferred, filed as 5.0).

As for `CO/C(=N\N=C(/c1ccccc1)C(F)(F)F)c1ccncc1`, the growth inhibition is 44% in assay [1] (setting [7]); 75% (active) in assay [1] (setting [8]); 45% in assay [1] (at 50.0 µM); 0% in assay [2] (setting [7]); 58% in assay [2] (setting [8]); 62.6% in assay [2] (at 50.0 µM). In addition, the growth inhibition was 15% in assay [3] (setting [7]); 76% (active) in assay [3] (setting [8]); 71.8% (active) in assay [3] (at 50.0 µM); 2% in assay [4] (setting [7]); 79% (active) in assay [4] (setting [8]); 75.2% (active) in assay [4] (at 50.0 µM). For the same compound, the growth inhibition in assay [5] (setting [7]) is 0%; in assay [5] (setting [8]), 66%; in assay [5] (at 50.0 µM) it was 65%.
Turning to `CC1(C)OC(C(COC(=O)c2ccc([N+](=O)[O-])cc2)OS(=O)(=O)c2ccc([N+](=O)[O-])cc2)C(C(SCc2ccccc2)SCc2ccccc2)O1` (centres undefined), the growth inhibition is 12% in assay [1] (setting [7]); 97% (active) in assay [1] (setting [8]); 43.6% in assay [1] (at 50.0 µM); 1% in assay [2] (setting [7]); 99% (active) in assay [2] (setting [8]); 33.5% in assay [2] (at 50.0 µM). The growth inhibition was 4% in assay [3] (setting [7]); 98% (active) in assay [3] (setting [8]); 46.6% in assay [3] (at 50.0 µM); -2% in assay [4] (setting [7]); 99% (active) in assay [4] (setting [8]); 15.3% in assay [4] (at 50.0 µM). In addition, the growth inhibition in assay [5] (setting [7]) is 8%; in assay [5] (setting [8]), 98% (active); in assay [5] (at 50.0 µM) it was 67%.
In the case of `Cc1cc2c(C(C)C)c(O)c(O)c(C=Nc3ccc(C(=O)O)cc3)c2c(O)c1-c1c(C)cc2c(C(C)C)c(O)c(O)c(C=Nc3ccc(C(=O)O)cc3)c2c1O`, the growth inhibition is 14% in assay [1] (setting [7]); 97% (active) in assay [1] (setting [8]); 91.8% (active) in assay [1] (at 50.0 µM); 27% in assay [2] (setting [7]); 98% (active) in assay [2] (setting [8]); 91.2% (active) in assay [2] (at 50.0 µM). The growth inhibition was 34% in assay [3] (setting [7]); 97% (active) in assay [3] (setting [8]); 61.4% in assay [3] (at 50.0 µM); 4% in assay [4] (setting [7]); 98% (active) in assay [4] (setting [8]); 58.5% in assay [4] (at 50.0 µM). The growth inhibition was 40% in assay [5] (setting [7]), 98% (active) in assay [5] (setting [8]) and 86.3% (active) in assay [5] (at 50.0 µM).
For `O=S(=O)(OCC#CCOS(=O)(=O)c1ccc(Cl)c(Cl)c1)c1ccc(Cl)c(Cl)c1`, the growth inhibition is -1% in assay [1] (setting [7]); 32% in assay [1] (setting [8]); 28.8% in assay [1] (at 50.0 µM); -1% in assay [2] (setting [7]); 41% in assay [2] (setting [8]); 44% in assay [2] (at 50.0 µM). Besides, the growth inhibition in assay [3] (setting [7]) was -6%; in assay [3] (setting [8]), 63%; in assay [3] (at 50.0 µM), 54.7%; in assay [6] (setting [7]), 1%; in assay [6] (setting [8]), 8%; in assay [6] (at 50.0 µM), 75.2% (active). In addition, the growth inhibition was -4% in assay [4] (setting [7]); 32% in assay [4] (setting [8]); 35.3% in assay [4] (at 50.0 µM); 7% in assay [5] (setting [7]); 37% in assay [5] (setting [8]); 48.2% in assay [5] (at 50.0 µM).
`CC1=C/C(=C(/c2ccc(O)c(C)c2)c2ccccc2C(=O)O)C=CC1=O`: the growth inhibition is -13% in assay [1] (setting [7]); 99% (active) in assay [1] (setting [8]); 99% (active) in assay [1] (at 50.0 µM); -3% in assay [2] (setting [7]); 99% (active) in assay [2] (setting [8]); 99.5% (active) in assay [2] (at 50.0 µM). Also, the growth inhibition was -9% in assay [3] (setting [7]); 99% (active) in assay [3] (setting [8]); 99.1% (active) in assay [3] (at 50.0 µM); -28% in assay [6] (setting [7]); 98% (active) in assay [6] (setting [8]); 99.1% (active) in assay [6] (at 50.0 µM). In addition, the figures for the growth inhibition in assay [5] (setting [7]), in assay [5] (setting [8]) and in assay [5] (at 50.0 µM) were 6%, 99% (active) and 99% (active), respectively.
Regarding `O=C(Nc1ccc(Cl)cc1)OCCOCCOC(=O)Nc1ccc(Cl)cc1`, the growth inhibition in assay [1] (setting [7]) is 9%; in assay [1] (setting [8]), 97% (active); in assay [1] (at 50.0 µM), 95.8% (active); in assay [2] (setting [7]) it was 0%; in assay [2] (setting [8]), 97% (active); in assay [2] (at 50.0 µM), 97% (active). In addition, the growth inhibition in assay [3] (setting [7]) is 25%; in assay [3] (setting [8]), 93% (active); in assay [3] (at 50.0 µM), 97.9% (active); in assay [6] (setting [7]), 6%; in assay [6] (setting [8]), 97% (active); in assay [6] (at 50.0 µM), 98.2% (active). In addition, the growth inhibition in assay [5] (setting [7]) is 4%; in assay [5] (setting [8]), 96% (active); in assay [5] (at 50.0 µM), 98% (active).
On to `CCOC(=O)CC1=NC(=Nc2ccc(Cl)c(Cl)c2)SC1`, for which the growth inhibition in assay [1] (setting [7]) is 0%; in assay [1] (setting [8]), 95% (active); in assay [1] (at 50.0 µM) it was 96.2% (active); in assay [2] (setting [7]), -3%; in assay [2] (setting [8]), 98% (active); in assay [2] (at 50.0 µM), 99% (active). The growth inhibition in assay [3] (setting [7]) is 0%; in assay [3] (setting [8]), 98% (active); in assay [3] (at 50.0 µM) it was 99.1% (active); in assay [6] (setting [7]) it was -5%; in assay [6] (setting [8]), 94% (active); in assay [6] (at 50.0 µM) it was 96.6% (active). The growth inhibition is 4% in assay [4] (setting [7]); 98% (active) in assay [4] (setting [8]); 97.7% (active) in assay [4] (at 50.0 µM); -2% in assay [5] (setting [7]); 98% (active) in assay [5] (setting [8]); 98.3% (active) in assay [5] (at 50.0 µM).
Regarding `O=C(CBr)c1cccc(OC(=O)c2ccccc2)c1`, the growth inhibition in assay [1] (setting [7]) is 91% (active); in assay [1] (setting [8]), 99% (active); in assay [1] (at 50.0 µM) it was 44.2%; in assay [2] (setting [7]), 91% (active); in assay [2] (setting [8]), 98% (active); in assay [2] (at 50.0 µM) it was 26.1%. Also, the growth inhibition in assay [3] (setting [7]) is 100% (active); in assay [3] (setting [8]), 99% (active); in assay [3] (at 50.0 µM) it was 68%; in assay [6] (setting [7]) it was 88% (active); in assay [6] (setting [8]) it was 99% (active); in assay [6] (at 50.0 µM), 29.9%. For the same compound, the figures for the growth inhibition in assay [5] (setting [7]), in assay [5] (setting [8]) and in assay [5] (at 50.0 µM) were 90% (active), 99% (active) and 16.1%, respectively.
For the compound `CC(=O)OC(OC(C)=O)c1ccc([N+](=O)[O-])o1`, the growth inhibition is -7% in assay [1] (setting [7]); -39% in assay [1] (setting [8]); 99.4% (active) in assay [1] (at 50.0 µM); -23% in assay [2] (setting [7]); -22% in assay [2] (setting [8]); 99% (active) in assay [2] (at 50.0 µM). The growth inhibition was -5% in assay [3] (setting [7]); -10% in assay [3] (setting [8]); 99.3% (active) in assay [3] (at 50.0 µM); -3% in assay [6] (setting [7]); -23% in assay [6] (setting [8]); 99.2% (active) in assay [6] (at 50.0 µM). The results for the growth inhibition in assay [5] (setting [7]), in assay [5] (setting [8]) and in assay [5] (at 50.0 µM) were 5%, 4% and 99% (active), respectively.
For the compound `Cc1c(Cl)c(Cl)cc([N+](=O)[O-])c1Cl`, the growth inhibition in assay [1] (setting [7]) is 41%; in assay [1] (setting [8]), 49%; in assay [1] (at 50.0 µM), 24.9%; in assay [2] (setting [7]), 51%; in assay [2] (setting [8]) it was 45%; in assay [2] (at 50.0 µM), 37.6%. For the same compound, the growth inhibition in assay [3] (setting [7]) was -5%; in assay [3] (setting [8]), 15%; in assay [3] (at 50.0 µM), 46%; in assay [6] (setting [7]) it was 31%; in assay [6] (setting [8]), 47%; in assay [6] (at 50.0 µM) it was -6.9%. Also, the growth inhibition is 11% in assay [4] (setting [7]); 38% in assay [4] (setting [8]); 52.4% in assay [4] (at 50.0 µM); 25% in assay [5] (setting [7]); 46% in assay [5] (setting [8]); 19.4% in assay [5] (at 50.0 µM).
